Assay outcomes: PubChem BioAssay, National Center for Advancing Translational Sciences (NCATS)
Sampled rows, rich in hits. Any-hit rate of the full collection: about 17%.
TDP1 cell CPT – qHTS for Inhibitors of human tyrosyl-DNA phosphodiesterase 1 (TDP1): qHTS in cells in presence of CPT. chicken DT40 Tdp1-/-;hTDP1 cells + 20 nM CPT, ATP luminescence, 48 h. Potency, µM (series often up to 46.2 µM), usual class: inhibitors. 420,000 tested, 12% active. AID 686979, 2013; also: nearly all actives have a fitted effect of over 55% in size
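Chicken DT40 Tdp1-/- cells complemented with human TDP1, 400 cells/well, exposed to compounds plus 20 nM camptothecin for at least 48 h at 37 C; viability read as ATP content by CellTiter-Glo luminescence.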
TDP1 cell noCPT – qHTS for Inhibitors of human tyrosyl-DNA phosphodiesterase 1 (TDP1): qHTS in cells in absence of CPT | DT40 Tdp1-/- hTDP1 cells, no CPT, ATP luminescence, 48 h | Potency, µM (series often up to 46.2 µM), hits mostly inhibitors | 420,000 tested, 15% active | AID 686978, 2013; also: nearly all actives have a fitted effect of over 55% in size
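Compound effects on proliferation are scored in DT40 Tdp1-/-;hTDP1 cells in the absence of CPT. ATP levels (CellTiter-Glo luminescence) are recorded after a ≥48 hr, 37 °C incubation.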
TDP1 inh – qHTS Assay for Inhibitors of Tyrosyl-DNA Phosphodiesterase (TDP1) | Tyrosyl-DNA phosphodiesterase 1 (Homo sapiens), Q9NUW8 | recombinant TDP1, AlphaScreen DNA substrate cleavage | Potency, µM (doses to about 130 µM), actives largely listed as inhibitors | 350,000 tested, 0.28% active; also: nearly all actives have a fitted effect of over 40% in size
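Enzyme-compound mixtures sat 15 min at room temperature, followed by a 5 min reaction with 15 nM final substrate and 10 min with AlphaScreen beads. Recombinant human Tdp1 was used at 1 nM final.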
ClpP mod – qHTS Assay for Activators of ClpP | ATP-dependent Clp protease proteolytic subunit (Bacillus subtilis (strain 168)), P80244 | Potency, µM (series often up to 57.5 µM) | purified B. subtilis ClpP, FRET peptide cleavage, 20 min | 340,000 tested, 1.9% active; active = well fitted falling curve with a large enough effect; inconclusive = small, poorly fitted or top-dose-only effect; inactive = no such curve, though single readings can be large or run the other way; also: the source files actives as falling curves though it sought activators and does not explain the sign; nearly all actives have a fitted effect of over 65% in size
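ClpP 10 microg/mL final, pH 8 Tris/KCl buffer with BSA, glycerol, Tween-20; compound pinned in; FRET-FV substrate; RT 20 min; Ex320/Em430; ΔFRET vs ADEP 5.8 microM, DMSO, no enzyme.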
A number is an active result; n = inactive; u = inconclusive; x = no result shown; [ ] = dose if it differs, or a comment. Unless noted, calls follow the shape of the dose curve; as a rule, active = well fitted curve in the direction sought with a large enough effect; inconclusive = small, poorly fitted or top-dose-only effect, or another doubt; inactive = no such curve, though single readings can be large; an effect the other way counts as inactive or inconclusive.

SMILES	TDP1 cell CPT	TDP1 cell noCPT	TDP1 inh	ClpP mod
COCCNC(=O)C(c1ccc(C)o1)N(C(=O)C(=O)NC1CCCCC1)c1ccc(F)cc1 (stereo unspecified)	n	n	n	x
CC(C)c1ccc2oc(-c3cc(NC(=O)c4cccnc4)ccc3Cl)nc2c1	u	16µM	x	u
Cc1ccc2nccc(/C=C/c3ccc(N(C)C)cc3)c2c1	11µM	14µM	x	n
S=c1nc(-c2ccc(Br)cc2)oc2c1CCCC2	21µM	n	n	n
O=C(CCc1n[nH]c(=O)[nH]c1=O)N/N=C/c1ccco1	n	n	22µM	x
O=C(Nc1ccc(F)c(Cl)c1)c1ccc2sc([C@@H]3O[C@H](CO)[C@H](O)[C@H](O)[C@H]3O)nc2c1	n	n	x	n
S=C1SC2(CCCCCC2)NC2=C1CCCCC2	u	13µM	x	n
CCOc1ccc(OCCC(=O)OCC(=O)c2c(N)n(CC(C)C)c(=O)n(C)c2=O)cc1	u	u	x	n
Cc1ccc2nc(N3CCCCCC3)c(CN(CC3CCCO3)C(=O)c3cncs3)cc2c1 (stereo unspecified)	n[9.04 µM]	n	x	x
COc1ccccc1CN(C)CC(=O)Nc1cccc(S(=O)(=O)N2CCCCC2)c1	16.4µM	23.1µM	n	n
Cc1cc2c([nH]c3ccccc32)c2c1OC(C)(C)C=C2	u	u	x	n
O=C(OCCc1ccccc1)c1cc(O)c(O)c(O)c1	18µM	23µM	n	n
COc1ccc(N2CCN(C(=O)CSc3nnc4c(C)cc5c(C)cc(C)cc5n34)CC2)cc1	u	23.1µM	n	n
Cc1ccc(C(=O)Cc2ccccc2)cc1	n	n	x	x
O=C(Nc1ccc(Oc2ccccc2)cc1)C1CCCO1 (stereo unspecified)	n	n	n	n
Cc1ccc(S(=O)(=O)N(CC(=O)NC2CCCCCC2)c2ccccc2F)cc1	n	n	n	n
O=C(O)CCc1ccc(S(=O)(=O)Nc2ccccc2C(=O)NCCc2ccccc2)cc1	n	n	n	x
COC(=O)[C@@H]1CC2=CC(=O)CC[C@]2(C)[C@@]23O[C@@H]2C[C@@]2(C)[C@H](CC[C@@]24CCC(=O)O4)[C@@H]13	x	x	n	x
COc1ccc2[nH]cc(CCNC(=O)Nc3ccccc3C)c2c1	n	n	n	n
CCc1ccc(CNC(=O)c2cc3c(=O)n(Cc4cccs4)ccc3nc2C)cc1	18µM	23µM	n	n
CCc1nc2ccc(C(=O)NCCCN(C)C)cn2c1N(C)CCCc1ccccc1	u	u	x	n
Cc1cc(O)c2c(c1O)C(=O)c1c(O)cc(C)c(O)c1C2=O	n	n	n	x
COc1ccc(C(=O)c2ccc(Cl)cc2Cl)cc1	n	u	n	n
Cc1ccc2oc3c(c(=O)c2c1)C(c1ccccc1F)N(CCCN1CCOCC1)C3=O (stereo unspecified)	u	18µM	n	n
Cc1cc(C)nc(NS(=O)(=O)c2ccc(NC(=O)COc3ccccc3)cc2)n1	n	n	n	n
SMILES	TDP1 cell CPT	TDP1 cell noCPT	TDP1 inh	ClpP mod
O=C(Nc1ccc2nc(SCC(=O)N3CCOCC3)sc2c1)c1ccc(F)cc1	16µM	12µM	n	n
Cc1cccc(C(=O)OCC(=O)c2c(N)n(CC(C)C)c(=O)n(C)c2=O)c1O	23µM	23µM	x	x
COC(=O)c1ccc(C(/C=C/[C@@H](C)C(=O)NCc2ccc(OC)c(O)c2)NC(=O)OCc2ccccc2)cc1 (stereo partly specified)	x	x	n	x
CN(Cc1cn(Cc2ccc(Cl)cc2)nn1)C1CN(Cc2cn(Cc3ccc(Cl)cc3)nn2)S(=O)(=O)C1 (stereo unspecified)	18µM	13µM	x	n
CCn1c(=O)c(=O)[nH]c2cc(C(=O)NC3CC3)ccc21	n	n	n	31.6µM
COc1cc(NC(=O)CNc2cccc(S(=O)(=O)N3CCCC3)c2)cc(OC)c1	u	u	n	n
O=C(CSc1nnc(-c2c[nH]c3ccccc23)o1)NCC1CCCO1 (stereo unspecified)	n	n	n	n
Cc1ccc([N+](=O)[O-])cc1S(=O)(=O)n1ccnc1C	20.6µM	18.4µM	n	x
CCOC(=O)C1(Cc2cccc(OC)c2)CCN(CC=C(C)C)CC1	u	16µM	n	n
CCN(CCCNC(=O)c1cc2c(-c3cccc(OC)c3)nn(C)c2s1)Cc1ccccc1	9.2µM	u	x	n
O=C(NCC1CCCO1)C(c1cccs1)N(C(=O)Cn1nnc(-c2cccs2)n1)C1CCCC1 (stereo unspecified)	n	n	n	n
COc1ccc(NS(=O)(=O)c2ccc(NC(=O)Cc3cccs3)cc2)cc1	u	15µM	n	n
Cn1nnnc1SCC(=O)Nc1ccccc1Cc1ccccc1	n	n	n	n
NC(=O)C(C(=O)/C=C/c1ccc(Cl)cc1)=C1SCCS1	3.26µM	8.2µM	x	n
CCOc1ccc(S(=O)(=O)/N=C(\N)c2ccccc2)cc1	23µM	12µM	x	x
CN1C(=O)C2(SCC(=O)N2c2ccc(F)cc2)c2ccccc21 (stereo unspecified)	x	x	n	n
O=C(CSc1ccc2ccccc2c1)Nc1ccncc1	u	15µM	n	n
O=[N+]([O-])c1cccc(/C=C/c2nc[nH]c2[N+](=O)[O-])c1	n	n	x	n
COc1ccc(-c2nn3c(=O)cc(CN4CCN(C(=O)Nc5cc(C)ccc5C)CC4)nc3s2)cc1	n	u	n	u
O=C(Nc1ccc([N+](=O)[O-])cc1)c1cn(-c2ccccc2)nc1-c1cc2ccccc2o1	8.2µM	10.3µM	n	u
CCOC(=O)c1cn(CC)c2cc(N3CCCCC3)c(F)cc2c1=O	n	n	x	n
CCOC(=O)C1(Cc2cccc(OC)c2)CCN(Cc2cccc(OCC)c2O)CC1	23µM	16µM	n	x
COc1ccc(Cl)cc1CC1(C)C(=O)Nc2ccc(-c3ccccc3OC)cc21 (stereo unspecified)	20.6µM	11.6µM	x	n
CN(C)c1ccc(/C=C/c2ccnc3cc(Cl)ccc23)cc1	u	11µM	x	n
CCC(C(=O)NCCCN1CC(C)CC(C)C1)n1nc(C)c2sc3ccccc3c2c1=O (stereo unspecified)	u	u	n	n
CC(C)c1ccc(CNc2cc(N3CCCC3)ccc2[N+](=O)[O-])cc1	18.4µM	u	n	n
CC(=O)c1ccc(NC(=O)Cc2cccs2)cc1	n	n	x	x
C[C@@H]1[C@H](c2ccccc2)OCCS(=O)(=O)N1Cc1ccccc1Br	u	u	x	n
COC(=O)c1cc2sc(C)cc2n1Cc1cccc(OC)c1	u	23µM	n	n
O=C(Nc1ccccc1C(=O)Nc1ccccc1C(=O)O)c1ccccc1	u	11.6µM	x	n
